According to the supplement of paper PMC10338343:
± gives the standard deviation. Over roughly 3,700 sequences, “pre-steady-state target cleavage rate” has its median near 0.02; the highest 2% begin near 0.23. The sample holds the highest values, similar sequences and a random draw of the others, so the mix is not that of the screen.

tested on: MILI (PIWIL2) piRISC loaded with Kctd7 piRNA (26 nt); experiment: pre-steady-state target cleavage rate (min^-1); MIWI and MILI are mouse PIWI proteins and EfPiwi is from a freshwater sponge; tags in brackets are library labels; higher = faster piRNA-guided slicing of the target; details: guide: Kctd7 piRNA 5'p-UGUUAAUCUCUCAGAGAAGGUGACAG; auxiliary factor: 500 nM mouse GTSF1
Description: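 Cleave-'n-Seq: a library of target RNAs (target site embedded in constant flanks, ACAGCATTCCGCGTTAGTGATATCCG... 5' flank; DNA-blocked outside the site) at 0.1 nM was incubated with 1 nM active mouse MILI or MIWI piRISC (synthetic 5'-monophosphorylated piRNA guide) with or without 500 nM mouse GTSF1 at 33 °C for 1 min to 16 h. Uncleaved targets were sequenced and normalised to non-target controls, and the pooled three trials were fitted to a burst-and-steady-state model to give the pre-steady-state cleavage rate (min^-1; k3 is constrained to at most 1e-4). Sequence is the target site only; target names encode pairing extent (gX:gY) and contiguous / 1-mismatch / 2-mismatch / bulge geometry. Fits with R² ≤ 0 are excluded.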

Sequence	pre-steady-state target cleavage rate
UAGUCUGUCACCUUCUUUGAGAGAUUAACA	0.259 ± 0.019
UAGUCUGUCACCUUCUCUGAGAGAUUCAACA	0.324 ± 0.061
UAGUGACAGACGUUCUCUCAGAGAUUAACA	0.0137 ± 0.0054
UAGUGACUCACCUUCUCUGAGAGAUGUAACA	0.172 ± 0.028
UAGUGACACACCUUCUCUGAGAAAUUAACA	0.219 ± 0.035
UAGUGAGUCACCUUCUCUGAGAGAAAAACA	0.0915 ± 0.023
UAGUGUGUCAGCUUCUCAGAGAGAUUAACA	0.0938 ± 0.0081
UAGUGAGUCACCUUCUCUGAGGAGAUUAACA	0.0247 ± 0.011
UAGUGACAGACCUUCUCUGAGAGAUUAGCA	0.0252 ± 0.013
UAGUGAGUCACCUUCUCUGACAGUUUAACA	0.0134 ± 0.0052
UAGUCUGUCACCUUCUCUGAGAGAUUAACA [g2:g26:cont:t1A]	0.22 ± 0.013
UAGUGAGUCACCUUCUCUGAGAGUUUUACA	0.257 ± 0.078
UAGUGAGUCACCUUCUCAGAGAGAUUAACA	0.173 ± 0.022
UAGUGAGUCACCUUCCCUGAGAGAUUAACA	0.394 ± 0.074
UAGUGACAGUCCUUCUCUGAGAGAUUACCA	0.00831 ± 0.0032
UAGUGACAGUGGAAGAGUGACAGAUUAACA	< 0.0001
UAGUGAGGUCACCUUCUCUGAGAGAUUAACA	0.242 ± 0.016
UAGUGACUCACCUUGUCUGAGACAUUAACA	0.0647 ± 0.011
UAGUCUGUCACCUUCUCUGAGAGUUAAACA	0.328 ± 0.096
UAGUCAGUCACCUUCUCUGAGAGAUUAAGA	0.135 ± 0.024
UAGUCUGUCACCUUCUCUGAGAGAGUUAACA	0.297 ± 0.035
UAGUCUGUCUCCUACUCUGAGAGAUUAACA	0.157 ± 0.0082
UAGUCUGUCACCUUCUCUGAGAGAUAACA	0.0928 ± 0.025
UAGUGAGUCACCUUCUCUGAGAGAAUUACA	0.105 ± 0.048
UAGUCUGUCACCAACUCUGAGAGAUUAAGA	0.047 ± 0.0083

Sequence	pre-steady-state target cleavage rate
UAGUGUGUCACCUUCUGUGUGAGAUUAACA	0.0302 ± 0.004
UAGUGAGUCACCUUCUCUGAGAGUAUUAACA	0.158 ± 0.019
UAGUGAGUCAGCUUCUCUGAGAGAUUUACA	0.1 ± 0.018
UAGUCUGUCACCUUCUCUGAGAGAUUACACA	0.153 ± 0.022
UAGUCUGUCACCUUCUCUGAGAGAUUAACG [g2:g26:cont:t1G]	0.196 ± 0.011
UAGUCUGUCACCUUCUCUGAGAGAUUAACC [g2:g26:cont:t1C]	0.173 ± 0.013
UAGUGAGUCACCUUCACUGACAGAUUAACA	0.0411 ± 0.013
UAGUGUGUCACCUUCUCUGAGAGAUCUAACA	0.306 ± 0.071
UAGUGAGUCACCUUCUCUGAGAGAUUACA	0.153 ± 0.033
UAGUGACAGACCUUCUGUGAGAGAUUAACA	0.087 ± 0.012
UAGUGAGUCACCUUCUCUGAGAGAGUAACA	0.239 ± 0.063
UAGUCUGUCACCUUCUCUGAGAGAUGUAACA	0.211 ± 0.03
UAGUGAGUGACCUUCUCUGAGAGAUAAACA	0.0814 ± 0.021
UAGUCUGUCACCUUCUCUGAGAGAUUGACA	0.246 ± 0.044
UAGUGACAGACCUUGUCUGAGAGAUUAACA	0.0481 ± 0.0096
UAGUGAGUCACCUUCUCUGAGAGGUUAACA	0.142 ± 0.019
UAGUCUGUCACCUUCUCUGAGAGUAUUAACA	0.173 ± 0.013
UAGUGACACACCUUCUCUGAGAGAUCAACA	0.0804 ± 0.024
UAGUGACAGACCUUCUCUGAGAGAUUCAACA	0.177 ± 0.04
UAGUGACAGUGCUUCUCUGAGAAAUUAACA	0.00916 ± 0.0047
UAGUCUCUCACCAUCUCUGAGAGAUUAACA	0.0256 ± 0.0069
UAGUGAGUCACCUGCUCUGAGAGAUUAACA	0.169 ± 0.018
UAGUGUGUCACCUUCCCUGAGAGAUUAACA	0.301 ± 0.056
UAGUGUGUCACCUUCUCCGAGAGAUUAACA	0.373 ± 0.1
UAGUCACACACCUUCUCUGAGAGAUUAACA	0.168 ± 0.011

Sequence	pre-steady-state target cleavage rate
UAGUCUGUCACCUUCUCUGAGAGUUAACA	0.278 ± 0.082
UAGUGUGUCACCUUGCUCUGAGAGAUUAACA	0.248 ± 0.061
UAGUCAGUCACCUUCUCUGAGAGUUUAACA	0.261 ± 0.041
UAGUGACUCACCUUCUCUGAGAGAGUUAACA	0.118 ± 0.017
UAGUGACUCACCUUCUGUGACAGAUUAACA	0.0678 ± 0.011
UAGUGUGUCACCUUCUCUGAGAGAUGUAACA	0.159 ± 0.029
UAGUGAGUCACCUUCUGCUGAGAGAUUAACA	0.264 ± 0.058
UAGUCUGUCACCUACUCUGAGAGAAUAACA	0.0882 ± 0.017
UAGUGAGUCACCUUCUCUGAGAGCUUAACA	0.155 ± 0.026
UAGUGACACAGCUUCUCUGUGAGAUUAACA	0.0271 ± 0.0057
UAGUGAGUCACCUACUCUGAGAGAUUUACA	0.164 ± 0.053
UAGUGAGUCACCUUCUCUGAGAAAUUAACA	0.132 ± 0.027
UAGUGACUCACCUUCUCUGAGAGAUUAAA	0.13 ± 0.031
UAGUGACACAGGUUCUCUGAGAGAUUAAGA	0.00675 ± 0.0025
UAGUCUGUCACCUUCUCUGAGAGAUUAACU [g2:g26:cont:t1U]	0.244 ± 0.026
UAGUGACUCACCUUCUCUGAGAGAUUAAACA	0.251 ± 0.035
UAGUGUGUCAGGUUCUCUGAGAGAUUAUGA	0.00789 ± 0.0035
UAGUCUGUCACCCUCUCUGAGAGAUUAACA	0.238 ± 0.018
UAGUGAGUCACCUUCUCUGAGAGUAUAACA	0.144 ± 0.057
UAGUGACAGUGCUUCUCUGAGAGAUUAACC [g2:g19:cont:t1C]	0.0223 ± 0.0053
UAGUGGGUCACCUUCUCUGAGAGAUUAACA	0.175 ± 0.01
UAGUCUGUCACCUUCUCUGAGAGUUUUACA	0.171 ± 0.054
UAGUGUGUCACCUUCUGUCAGAGAUUAACA	0.039 ± 0.0051
UAGUCUUGUCACCUUCUCUGAGAGAUUAACA	0.341 ± 0.058
